An excerpt weighted towards active compounds, which were near 7.9% of everything screened.
M1 antag: M1 muscarinic receptor (rat) antagonism; CHO-M1 cells, Fluo-4 calcium, ACh EC80 antagonist mode; active compounds read low; B-score at 10 µM; actives 3.4% (n = 64,000);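 active means calcium fluorescence response, raw or row-and-column corrected B-score, differing from the plate sample mean either way at a set confidence level, mostly lower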
Target sequence (P08482 whole entry, looked up): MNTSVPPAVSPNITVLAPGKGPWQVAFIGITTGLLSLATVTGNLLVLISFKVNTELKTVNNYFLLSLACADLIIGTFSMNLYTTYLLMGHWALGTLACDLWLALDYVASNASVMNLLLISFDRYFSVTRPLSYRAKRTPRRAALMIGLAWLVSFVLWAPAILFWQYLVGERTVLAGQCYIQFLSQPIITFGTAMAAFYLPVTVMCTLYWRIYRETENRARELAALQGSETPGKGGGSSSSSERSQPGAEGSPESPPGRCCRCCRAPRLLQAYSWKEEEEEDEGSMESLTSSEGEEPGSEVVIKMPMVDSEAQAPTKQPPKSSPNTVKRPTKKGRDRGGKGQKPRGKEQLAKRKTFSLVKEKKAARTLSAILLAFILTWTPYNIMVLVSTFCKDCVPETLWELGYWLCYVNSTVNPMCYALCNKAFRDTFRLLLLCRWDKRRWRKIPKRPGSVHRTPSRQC
Cav3 T inh: inhibitors of human Cav3.2 T-type calcium channel; O95180; Cav3.2-expressing cells, Fluo-4 calcium fluorescence FDSS; active compounds read low; B-score at 10 µM; actives 4% (n = 100,000); AID 449739;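 active means single-dose well whose peak fluorescence ratio is a statistical outlier from its plate by either plate-standardised score or position-corrected B-score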
M1 ag: M1 muscarinic receptor agonism | CHO-M1 cells, Fluo-4 calcium fluorescence, agonist mode; active compounds read high | B-score at 10 µM | actives 3% (n = 64,000) | AID 626;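 active means fluorescence rise, raw or as B-score row- and column-corrected plate score, outside the 99.7% band of its plate's samples, either direction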
HER2 expr 66K: lowers expression of human Her2 kinase. P04626. SKBR-3 HER2 protein level, AlphaScreen, 18-24 h; active compounds read low. HER2 level % of control, % at 10 µM. actives 0.69% (n = 65,000);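 active means HER2 level under 5% of the carrier-only control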;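 further: lower value means stronger loss of Her2 protein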
PLAP activator: activates human placental alkaline phosphatase; activation fold at 20 µM; AID 696; actives 1.2% (n = 96,000); purified PLAP enzyme, luminescent substrate read-out; active compounds read high; in the data active means activation fold above about 2
Each line names hits and unclear results; the compound was inactive in the other large screens.

CCCCCCS(=O)Cc1ccccc1 (stereo not given)	none
CC(C)(C)c1ccc(/C([O-])=C(/C(=S)NCc2ccco2)[n+]2ccccc2)cc1	none (no result: M1 antag, M1 ag, HER2 expr 66K)
COc1cccc(Cn2cnc3c(NS(=O)(=O)c4cc(Cl)ccc4Cl)c(C)c(C)cc32)c1	Cav3 T inh -5.4 (no result: M1 antag, M1 ag, HER2 expr 66K)
O=C(NCCc1c[nH]c2ccccc12)c1cc2sccc2n1Cc1ccccc1	Cav3 T inh -5 (no result: M1 antag, M1 ag, HER2 expr 66K)
COc1ccc(/C=C/C(=O)c2ccccc2O)cc1CN1CCOCC1	none (no result: M1 antag, M1 ag, HER2 expr 66K)
COc1cc(S(=O)(=O)NCc2ccccn2)c(OC)cc1Cl	none (no result: M1 antag, M1 ag, HER2 expr 66K, PLAP activator)
O=C(Nc1ccc(NC(=S)NC(=O)C(c2ccccc2)c2ccccc2)cc1)c1ccccc1	Cav3 T inh -4.3 (no result: M1 antag, M1 ag, HER2 expr 66K, PLAP activator)
COc1ccc2c(c1)c(=O)c(Br)c(C)n2Cc1ccccc1	none
Cc1ccc2cc(COC(=O)C3CCCO3)c(=O)[nH]c2c1 (stereo not given)	none (no result: M1 antag, M1 ag, HER2 expr 66K)
O=C(OCC#CCSc1nnc(-c2ccncc2)o1)c1cccs1	Cav3 T inh -4.3
O=C(NCc1ccc(F)cc1)c1cc2sccc2n1Cc1ccc(F)cc1	none (no result: M1 antag, M1 ag, HER2 expr 66K, PLAP activator)
O=C(C(Cc1ccccc1)NS(=O)(=O)c1cccc2cccnc12)N1CCc2ccccc21 (stereo not given)	none (no result: M1 antag, M1 ag, HER2 expr 66K)
COc1nc(OC)nc(N2CCC(C(=O)NCc3ccco3)CC2)n1	none
COc1cccc(-n2c(SCC(=O)O)nnc2-c2cccnc2)c1	HER2 expr 66K -18
Cc1snc(S(=O)(=O)/C(C#N)=N/Nc2cccc(C(F)(F)F)c2)c1C#N	Cav3 T inh -6.2 (no result: M1 antag, M1 ag, HER2 expr 66K)
Cc1ccccc1-n1c(CSC(=N)N)nc2ccccc2c1=O	PLAP activator 2.3 (no result: M1 antag, M1 ag, HER2 expr 66K)
O=C(c1cccc(-n2cnnn2)c1)N1CC=C(c2ccccc2)CC1	Cav3 T inh -4.6
CCCCN(CCCC)C(=O)/C=C/c1cccc([N+](=O)[O-])c1	Cav3 T inh -6 (no result: M1 antag, M1 ag, HER2 expr 66K)
CCOc1ccc(C)cc1S(=O)(=O)NC1CCCCC1	PLAP activator 2.2
Nc1nc2ccc(N3CCOCC3)cc2s1	none
CCOc1ccc(CC(=O)NCc2ccc3c(c2)cc(C)n3C)cc1	Cav3 T inh -8.1 (no result: M1 antag, M1 ag, HER2 expr 66K, PLAP activator)
COC(=O)CSc1nnc(-c2ccncc2)o1	none
O=C(Nc1c2c(nn1-c1ccc(F)cc1)CSC2)c1ccc(S(=O)(=O)N2CCOCC2)cc1	Cav3 T inh -5.6
CCc1nc2oc3ccccc3c(=O)c2c(=O)n1CCOC	none
Cc1cc2cc(CCNC(=O)c3c(-c4ccccc4Cl)noc3C)c(=O)[nH]c2cc1C	Cav3 T inh -3.7
Cc1ccc2cc(C(c3nnnn3C3CCCC3)N3CCN(c4ccc(F)cc4)CC3)c(=O)[nH]c2c1 (stereo not given)	Cav3 T inh -5.3 (no result: PLAP activator)
COC(=O)c1sccc1NC(=O)CSc1cc(Cl)ccc1Cl	none (no result: M1 antag, Cav3 T inh, M1 ag, HER2 expr 66K)
COCCn1c(=NC(=O)CSCC(=O)Nc2cc(C)on2)sc2cc(C(=O)OC)ccc21	none (no result: Cav3 T inh, PLAP activator)
CCOC(=O)c1cnn(-c2ccccn2)c1N	none
N#CC(c1ccc(Cl)cc1)c1ncc(C(F)(F)F)cc1Cl (stereo not given)	Cav3 T inh -4.63 (no result: M1 antag, M1 ag, HER2 expr 66K)
Clc1cccc(Cl)c1C1=NOC(c2nnc(-c3ccccc3)o2)C1 (stereo not given)	none (no result: M1 antag, M1 ag, HER2 expr 66K, PLAP activator)
O=S(=O)(c1ccccc1)c1cnn(-c2ccccc2)c1-c1ccc(Cl)cc1	Cav3 T inh -3.9 (no result: M1 antag, M1 ag, HER2 expr 66K)
COC(=O)c1sccc1NC(=O)CSc1ccccc1NS(=O)(=O)c1ccc(Cl)cc1	Cav3 T inh -6 (no result: M1 antag, M1 ag, HER2 expr 66K)
Cc1ccc(C(c2nnnn2CCc2ccccc2)N2CCSCC2)cc1 (stereo not given)	none (no result: Cav3 T inh)
COc1cc(OC)c(C(=O)Nc2cccc(C(C)=O)c2)cc1OC	none (no result: M1 antag, M1 ag, HER2 expr 66K)
CCNC(=S)NNC(=O)c1cc(CC(C)C)nc2ccccc12	PLAP activator 2.3 (no result: M1 antag, M1 ag, HER2 expr 66K)
Cc1ccc(SCCNC(=S)Nc2ccccc2)cc1	Cav3 T inh -6.1 (no result: M1 antag, M1 ag, HER2 expr 66K)
COc1ccc(Cc2nc(-c3ccc(Cl)cc3)no2)cc1	PLAP activator 2
CCCCN(CCCC)S(=O)(=O)c1ccc(SCC(=O)OCC)c([N+](=O)[O-])c1	Cav3 T inh -3.07 (no result: M1 antag, M1 ag, HER2 expr 66K)
CC1(c2nnc(-c3ccncc3)o2)CC(c2cccc(Cl)c2)=NO1 (stereo not given)	none (no result: M1 antag, M1 ag, HER2 expr 66K, PLAP activator)
COc1cc2c3c(c1)C1(C(=O)N3C(C)(C)C=C2C)C(C#N)=C(N)Oc2cc(O)ccc21 (stereo not given)	none
CCC(OC(=O)CC1Sc2ccccc2NC1=O)C(=O)NCC1CCCO1 (stereo not given)	PLAP activator 2
O=C(CNC1CCCCCC1)Nc1ccc(N2CCCC2)cc1	none (no result: M1 antag, Cav3 T inh, M1 ag, HER2 expr 66K)
COc1ccc(C(=O)OCC(=O)Nc2cc(C)on2)cc1S(=O)(=O)N1CCOCC1	none (no result: M1 antag, M1 ag, HER2 expr 66K)
Cc1onc(-c2ccccc2Cl)c1C(=O)NCc1ccc2c(c1)cc(C)n2C	Cav3 T inh -6 (no result: PLAP activator)
C=C(C)COc1ccc(-c2[nH]ncc2-c2ccc(OC)c(OC)c2)c(O)c1	none
Cn1c(SCC(=O)N2CCN(c3ccccc3)CC2)nnc1-c1cc2ccccc2o1	none
Cc1onc(-c2ccccc2)c1C(=O)NC(C)C1CCCO1 (stereo not given)	none
CCCCOC(=O)/C(=C\c1ccc([N+](=O)[O-])o1)NC(=O)c1ccccc1	none (no result: M1 antag, M1 ag, HER2 expr 66K, PLAP activator)
COc1ccc(OC)c(S(=O)(=O)NC(C)(C)C)c1	none (no result: M1 antag, M1 ag, HER2 expr 66K)
Clc1ccc(Cc2noc(Cc3ccccc3)n2)cc1Cl	M1 antag 1.8
C=C(C)c1cccc(C(C)(C)NC(=O)N2CCCCC2CC)c1 (stereo not given)	Cav3 T inh -4.5 (no result: M1 antag, M1 ag, HER2 expr 66K)
CCOC(=O)C1=C(c2ccccc2)N2CCN=C2S1	none (no result: Cav3 T inh, PLAP activator)
O=c1ncn(-c2ccccc2F)c2ncccc12	none (no result: M1 antag, M1 ag, HER2 expr 66K)
O=C(N/N=C\c1ccc(COc2ccc([N+](=O)[O-])cc2)o1)c1ccc(Cl)cc1	none (no result: M1 antag, M1 ag, HER2 expr 66K)
COc1cccc(Cn2cnc3c(NS(=O)(=O)c4cccc(Cl)c4Cl)c(C)c(C)cc32)c1	Cav3 T inh -5.4 (no result: M1 antag, M1 ag, HER2 expr 66K)
COC(=O)c1sccc1NC(=O)CSc1ccccc1NS(=O)(=O)c1ccccc1Cl	Cav3 T inh -4.3 (no result: M1 antag, M1 ag, HER2 expr 66K)
Cc1onc(-c2ccccc2)c1C(=O)OCC(=O)Nc1ccc2c(c1)OCO2	none
Cc1ccc(C(=O)COC(=O)C2CC(=O)N(c3nc(-c4ccccc4)cs3)C2)cc1 (stereo not given)	none (no result: M1 antag, M1 ag, HER2 expr 66K)
Cc1ccccc1NC(=O)C(=O)NCc1ccccn1	Cav3 T inh -4.5 (no result: M1 antag, M1 ag, HER2 expr 66K)
O=C1CCCC2=C1C(c1ccco1)Nc1ccc(C(=O)c3ccccc3)cc1N2 (stereo not given)	Cav3 T inh -3.56
O=C(OC1C[C@@H]2CC3C[C@H](C1)N2CC3=O)c1c[nH]c2ccccc12 (stereo not given in full)	none (no result: M1 antag, M1 ag, HER2 expr 66K, PLAP activator)
CC1(C)CC(=O)C(C=NCCCn2ccnc2)=C(O)C1	none
c1ccc(C(c2nnnn2C2CCCC2)N2CCN(c3ccccc3)CC2)cc1 (stereo not given)	Cav3 T inh -5.1 (no result: M1 antag, M1 ag, HER2 expr 66K, PLAP activator)
COc1ccccc1N1CCN(C(=O)c2cccc(N3C(=O)NC4CC3(C)Oc3ccccc34)c2)CC1 (stereo not given)	Cav3 T inh -3.9

Screens: PubChem, several laboratories
